Laboratory results from the supplement of paper PMC10849652.
Of roughly 8,800 targets only a part is listed; those with a hit were picked by preference. About 0.5% of all pairs of compound and target were hits.

Compound: C[C@H](C1=CC=C(C=C1)C(=O)NC2=C3C=CNC3=NC=C2)N
Experiment: log2 fold change, soluble protein after heating vs DMSO (PISA); higher = thermal stabilisation; K562 lysate, 10 uM; active = over 0.2 and 3.5 SD of the protein, either way, in both replicates (recomputed)
Method in brief: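 Quantification was by TMTpro 16plex LC-MS/MS with equalised channel sums, applied to the supernatant after 21,000xg for 90 min. Samples were crude K562 extract at 1 mg/mL protein in PBS pH 7.4 with 1 mM MgCl2, treated with 10 μM compound for 30 min, heated for 3 min across 48°C-58°C, pooled and brought to 0.5% NP-40 at 4°C. Values are log-two fold changes in thermal stability relative to solvent controls, from duplicates.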

UniProt Q8NEB9, sequence (Q8NEB9 whole entry, looked up): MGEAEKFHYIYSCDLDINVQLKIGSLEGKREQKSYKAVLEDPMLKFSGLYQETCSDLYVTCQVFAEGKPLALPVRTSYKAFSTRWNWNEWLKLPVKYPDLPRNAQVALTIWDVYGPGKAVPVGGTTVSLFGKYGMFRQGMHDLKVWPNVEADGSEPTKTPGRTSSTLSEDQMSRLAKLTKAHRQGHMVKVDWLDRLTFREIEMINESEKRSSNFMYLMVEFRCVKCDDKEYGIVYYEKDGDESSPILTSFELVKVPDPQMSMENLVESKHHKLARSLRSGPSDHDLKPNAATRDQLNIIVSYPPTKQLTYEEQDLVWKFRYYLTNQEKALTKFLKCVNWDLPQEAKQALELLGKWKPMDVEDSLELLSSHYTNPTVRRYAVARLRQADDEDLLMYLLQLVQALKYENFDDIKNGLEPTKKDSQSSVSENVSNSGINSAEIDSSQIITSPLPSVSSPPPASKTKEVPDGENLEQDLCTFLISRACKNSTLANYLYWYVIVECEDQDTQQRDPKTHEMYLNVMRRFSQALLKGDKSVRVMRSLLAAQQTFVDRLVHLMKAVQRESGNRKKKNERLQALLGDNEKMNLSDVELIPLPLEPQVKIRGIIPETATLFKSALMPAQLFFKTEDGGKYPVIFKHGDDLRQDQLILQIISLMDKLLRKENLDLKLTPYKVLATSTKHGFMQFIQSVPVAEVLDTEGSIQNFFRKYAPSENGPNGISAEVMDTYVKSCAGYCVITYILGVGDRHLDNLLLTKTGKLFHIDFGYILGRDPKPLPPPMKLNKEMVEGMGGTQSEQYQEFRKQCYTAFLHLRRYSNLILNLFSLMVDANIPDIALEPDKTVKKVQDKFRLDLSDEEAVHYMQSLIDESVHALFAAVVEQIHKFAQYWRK
UniProt Q96S99, sequence (Q96S99 whole entry, looked up): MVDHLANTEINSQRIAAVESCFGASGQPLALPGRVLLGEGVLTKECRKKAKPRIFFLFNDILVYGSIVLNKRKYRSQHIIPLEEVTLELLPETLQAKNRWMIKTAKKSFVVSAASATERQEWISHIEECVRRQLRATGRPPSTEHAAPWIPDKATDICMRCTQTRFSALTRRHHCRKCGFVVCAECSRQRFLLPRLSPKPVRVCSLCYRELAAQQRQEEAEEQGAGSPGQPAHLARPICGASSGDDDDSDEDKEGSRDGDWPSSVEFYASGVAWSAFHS
UniProt Q13362, sequence (Q13362 whole entry, looked up): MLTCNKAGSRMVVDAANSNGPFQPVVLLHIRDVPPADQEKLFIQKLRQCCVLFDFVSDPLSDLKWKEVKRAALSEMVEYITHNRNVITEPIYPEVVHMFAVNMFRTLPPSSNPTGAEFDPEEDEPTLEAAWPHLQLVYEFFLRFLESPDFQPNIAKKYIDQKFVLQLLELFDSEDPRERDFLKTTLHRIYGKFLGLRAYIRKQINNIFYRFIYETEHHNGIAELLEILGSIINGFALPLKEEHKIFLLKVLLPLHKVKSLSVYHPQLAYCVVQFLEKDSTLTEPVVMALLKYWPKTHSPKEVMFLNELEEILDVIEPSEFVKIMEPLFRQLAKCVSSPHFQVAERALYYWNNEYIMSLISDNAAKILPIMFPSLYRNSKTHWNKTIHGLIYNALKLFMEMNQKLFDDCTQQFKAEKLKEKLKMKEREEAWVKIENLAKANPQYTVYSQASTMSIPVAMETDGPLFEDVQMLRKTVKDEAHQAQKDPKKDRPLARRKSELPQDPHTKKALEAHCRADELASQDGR
UniProt Q14671, sequence (Q14671 whole entry, looked up): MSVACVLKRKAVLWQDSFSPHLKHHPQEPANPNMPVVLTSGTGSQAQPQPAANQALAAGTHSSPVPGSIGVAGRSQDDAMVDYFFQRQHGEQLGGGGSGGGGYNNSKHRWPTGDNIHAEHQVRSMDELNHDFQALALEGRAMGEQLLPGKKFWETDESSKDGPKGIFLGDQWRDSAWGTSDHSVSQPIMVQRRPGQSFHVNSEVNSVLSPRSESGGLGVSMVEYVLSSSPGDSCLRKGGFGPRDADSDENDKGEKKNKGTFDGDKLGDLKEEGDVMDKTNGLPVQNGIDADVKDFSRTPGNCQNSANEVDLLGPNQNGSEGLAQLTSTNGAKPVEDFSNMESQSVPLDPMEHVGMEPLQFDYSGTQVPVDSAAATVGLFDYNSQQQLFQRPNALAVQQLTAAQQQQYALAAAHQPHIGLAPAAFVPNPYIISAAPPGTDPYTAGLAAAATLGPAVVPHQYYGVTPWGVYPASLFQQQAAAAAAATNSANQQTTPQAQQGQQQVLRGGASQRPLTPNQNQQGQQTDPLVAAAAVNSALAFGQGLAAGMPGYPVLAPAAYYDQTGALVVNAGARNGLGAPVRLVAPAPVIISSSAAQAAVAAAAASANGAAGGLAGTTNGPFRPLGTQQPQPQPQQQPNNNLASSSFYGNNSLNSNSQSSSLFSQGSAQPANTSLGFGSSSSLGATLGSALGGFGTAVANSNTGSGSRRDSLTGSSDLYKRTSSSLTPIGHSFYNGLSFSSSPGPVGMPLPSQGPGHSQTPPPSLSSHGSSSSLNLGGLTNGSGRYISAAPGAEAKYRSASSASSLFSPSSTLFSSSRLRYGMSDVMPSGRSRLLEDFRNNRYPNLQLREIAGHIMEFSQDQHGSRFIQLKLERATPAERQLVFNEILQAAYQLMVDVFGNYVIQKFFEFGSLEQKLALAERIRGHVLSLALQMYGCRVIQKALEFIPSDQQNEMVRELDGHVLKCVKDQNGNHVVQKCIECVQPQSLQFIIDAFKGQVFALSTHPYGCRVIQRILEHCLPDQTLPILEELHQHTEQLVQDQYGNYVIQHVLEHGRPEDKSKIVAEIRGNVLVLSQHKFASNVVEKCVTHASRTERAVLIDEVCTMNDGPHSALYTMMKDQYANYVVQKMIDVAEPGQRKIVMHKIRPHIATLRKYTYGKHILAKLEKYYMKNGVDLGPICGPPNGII
UniProt Q8WUM4, sequence (Q8WUM4 whole entry, looked up): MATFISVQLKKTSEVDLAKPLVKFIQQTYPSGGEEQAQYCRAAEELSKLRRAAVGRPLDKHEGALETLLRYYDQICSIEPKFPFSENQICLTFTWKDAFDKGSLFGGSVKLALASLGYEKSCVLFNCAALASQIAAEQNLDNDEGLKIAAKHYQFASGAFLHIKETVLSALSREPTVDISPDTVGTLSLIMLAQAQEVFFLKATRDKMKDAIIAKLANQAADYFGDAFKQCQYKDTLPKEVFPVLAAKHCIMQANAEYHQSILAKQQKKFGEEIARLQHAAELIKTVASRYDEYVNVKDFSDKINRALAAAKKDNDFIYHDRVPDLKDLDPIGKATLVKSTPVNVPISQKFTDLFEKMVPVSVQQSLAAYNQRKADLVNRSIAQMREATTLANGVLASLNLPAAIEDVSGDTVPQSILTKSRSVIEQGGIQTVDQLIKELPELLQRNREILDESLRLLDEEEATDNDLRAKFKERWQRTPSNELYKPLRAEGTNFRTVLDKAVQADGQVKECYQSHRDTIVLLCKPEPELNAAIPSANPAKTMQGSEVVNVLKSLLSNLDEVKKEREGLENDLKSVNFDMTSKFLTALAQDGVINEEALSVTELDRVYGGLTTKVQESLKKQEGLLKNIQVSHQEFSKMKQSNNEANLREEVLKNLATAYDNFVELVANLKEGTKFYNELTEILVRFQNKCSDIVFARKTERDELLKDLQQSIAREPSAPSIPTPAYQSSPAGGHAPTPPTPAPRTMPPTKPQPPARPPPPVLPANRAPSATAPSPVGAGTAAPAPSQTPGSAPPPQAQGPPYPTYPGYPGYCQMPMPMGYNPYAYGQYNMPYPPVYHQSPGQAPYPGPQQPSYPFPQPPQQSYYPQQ
UniProt Q5JRX3, sequence (Q5JRX3 whole entry, looked up): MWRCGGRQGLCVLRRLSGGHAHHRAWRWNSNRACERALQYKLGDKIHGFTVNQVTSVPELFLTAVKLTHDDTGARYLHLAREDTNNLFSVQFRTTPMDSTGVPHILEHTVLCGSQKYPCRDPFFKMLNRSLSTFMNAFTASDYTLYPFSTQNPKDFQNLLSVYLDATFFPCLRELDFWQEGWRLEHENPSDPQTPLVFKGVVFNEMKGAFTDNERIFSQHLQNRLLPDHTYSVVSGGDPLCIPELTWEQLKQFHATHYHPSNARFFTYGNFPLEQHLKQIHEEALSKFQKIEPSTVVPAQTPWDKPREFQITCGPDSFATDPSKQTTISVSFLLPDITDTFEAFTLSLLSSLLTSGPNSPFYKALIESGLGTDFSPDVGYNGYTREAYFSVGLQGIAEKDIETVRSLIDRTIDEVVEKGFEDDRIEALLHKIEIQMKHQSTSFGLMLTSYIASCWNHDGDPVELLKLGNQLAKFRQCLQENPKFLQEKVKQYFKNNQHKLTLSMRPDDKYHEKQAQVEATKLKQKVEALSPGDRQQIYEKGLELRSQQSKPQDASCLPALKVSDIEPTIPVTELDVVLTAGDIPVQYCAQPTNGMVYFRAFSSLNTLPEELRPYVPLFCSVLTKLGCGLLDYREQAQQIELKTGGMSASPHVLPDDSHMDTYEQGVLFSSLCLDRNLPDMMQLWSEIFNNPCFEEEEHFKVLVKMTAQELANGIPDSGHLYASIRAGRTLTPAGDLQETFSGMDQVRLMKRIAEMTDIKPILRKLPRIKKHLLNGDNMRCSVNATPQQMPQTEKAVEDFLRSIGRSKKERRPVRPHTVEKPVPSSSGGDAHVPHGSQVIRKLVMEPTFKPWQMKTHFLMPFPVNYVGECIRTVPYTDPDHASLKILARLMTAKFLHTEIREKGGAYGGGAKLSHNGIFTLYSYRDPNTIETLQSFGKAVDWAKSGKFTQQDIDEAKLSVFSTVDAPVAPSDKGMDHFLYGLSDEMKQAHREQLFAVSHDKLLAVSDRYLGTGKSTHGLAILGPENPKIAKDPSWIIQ
UniProt P07737, sequence (P07737 whole entry, looked up): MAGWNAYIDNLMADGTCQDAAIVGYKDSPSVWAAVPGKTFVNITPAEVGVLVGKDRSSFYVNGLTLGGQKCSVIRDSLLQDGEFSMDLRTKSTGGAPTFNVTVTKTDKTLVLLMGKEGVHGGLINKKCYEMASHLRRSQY

log2 fold change, inactive:
PUS1 (UniProt Q9Y606) -0.006
PTPN23 (UniProt Q9H3S7) 0.005
PDCD6IP (UniProt Q8WUM4) -0.106
PMS2 (UniProt P54278) -0.036
PSTPIP2 (UniProt Q9H939) 0.062
PUM1 isoform 3 (UniProt Q14671) 0.021
PICALM (UniProt Q13492) 0.052
PTPN1 (UniProt P18031) -0.042
PPP2R5C isoform 5 (UniProt Q13362) 0.069
POLD3 (UniProt Q15054) 0.022
PIP4K2A (UniProt P48426) -0.089
PDS5A (UniProt Q29RF7) -0.09
PFN1 (UniProt P07737) -0.006
PLXNB2 (UniProt O15031) -0.019
PFAS (UniProt O15067) -0.011
PITRM1 isoform 2 (UniProt Q5JRX3) 0.04
PPP1R8 (UniProt Q12972) -0.236
PLEKHF1 (UniProt Q96S99) -0.043
PRKACB isoform 2 (UniProt P22694) 0.141
PIP4K2C (UniProt Q8TBX8) -0.128
PDPK1 (UniProt O15530) 0.262
PIK3C3 (UniProt Q8NEB9) -0.137
